Measured values: the supplement of paper PMC10849652
Of roughly 8,800 targets only a part is listed; those with a hit were picked by preference. About 0.5% of all pairs of compound and target were hits.

Legend:
Assay in all cases: log2 fold change, soluble protein after heating vs DMSO (PISA); higher = thermal stabilisation; K562 lysate, 10 uM; active = over 0.2 and 3.5 SD of the protein, either way, in both replicates (recomputed)
lapatinib = compound: CS(=O)(=O)CCNCc1ccc(-c2ccc3ncnc(Nc4ccc(OCc5cccc(F)c5)c(Cl)c4)c3c2)o1 [lapatinib]
Procedure, shortened: (§1)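 Log-two fold change in thermal stability relative to solvent controls is reported from duplicates. For each sample, crude K562 extract from dounce-homogenised pellets in PBS pH 7.4 with 1 mM MgCl2, at 1 mg/mL protein, was treated with 10 μM compound for 30 min. Aliquots heated for 3 min across 48°C-58°C were pooled, brought to 0.5% NP-40 at 4°C and cleared at 21,000xg for 90 min. The supernatant was quantified by TMTpro 16plex LC-MS/MS with channel sums equalised.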

pictilisib = compound: CS(=O)(=O)N1CCN(Cc2cc3nc(-c4cccc5[nH]ncc45)nc(N4CCOCC4)c3s2)CC1 [pictilisib]
Procedure, shortened: as §1

crizotinib = compound: C[C@@H](Oc1cc(-c2cnn(C3CCNCC3)c2)cnc1N)c1c(Cl)ccc(F)c1Cl [crizotinib]
Procedure, shortened: as §1

[1] = compound: C[C@H](C1=CC=C(C=C1)C(=O)NC2=C3C=CNC3=NC=C2)N
Procedure, shortened: as §1

duvelisib = compound: C[C@H](Nc1ncnc2nc[nH]c12)c1cc2cccc(Cl)c2c(=O)n1-c1ccccc1 [duvelisib]
Procedure, shortened: as §1

gandotinib = compound: Cc1cc(Nc2cc(CN3CCOCC3)c3nc(C)c(Cc4ccc(Cl)cc4F)n3n2)n[nH]1 [gandotinib]
Procedure, shortened: as §1

tozasertib = compound: Cc1cc(Nc2cc(N3CCN(C)CC3)nc(Sc3ccc(NC(=O)C4CC4)cc3)n2)n[nH]1 [tozasertib]
Procedure, shortened: as §1

doramapimod = compound: Cc1ccc(-n2nc(C(C)(C)C)cc2NC(=O)Nc2ccc(OCCN3CCOCC3)c3ccccc23)cc1 [doramapimod]
Procedure, shortened: as §1

bafetinib = compound: Cc1ccc(NC(=O)c2ccc(CN3CC[C@H](N(C)C)C3)c(C(F)(F)F)c2)cc1Nc1nccc(-c2cncnc2)n1 [bafetinib]
Procedure, shortened: as §1

[2] = compound: Cc1cccc(CC(=O)N2CCc3c2ccc(-c2cn(C)c4ncnc(N)c24)c3F)n1
Procedure, shortened: as §1

Measured: log2 fold change

EDARADD (UniProt Q8WWZ3)
inactive: lapatinib -0.037 | pictilisib -0.122 | crizotinib 0.027 | [1] -0.049 | duvelisib 0.015 | gandotinib 0.074 | tozasertib 0.082 | doramapimod 0.086 | bafetinib 0 | [2] -0.027

GEMIN4 (UniProt P57678)
inactive: lapatinib -0.031 | pictilisib -0.012 | crizotinib -0.065 | [1] -0.013 | duvelisib 0.004 | gandotinib -0.188 | tozasertib -0.009 | doramapimod 0.032 | bafetinib -0.038 | [2] 0.039

FTSJ3 (UniProt Q8IY81)
inactive: lapatinib 0.013 | pictilisib 0.023 | crizotinib -0.037 | [1] -0.031 | duvelisib -0.01 | gandotinib -0.019 | tozasertib -0.019 | doramapimod -0.025 | bafetinib 0.013 | [2] 0.031

EPS8L2 (UniProt Q9H6S3)
inactive: lapatinib 0.044 | pictilisib -0.03 | crizotinib -0.012 | [1] -0.068 | duvelisib -0.086 | gandotinib 0.061 | tozasertib -0.258 | doramapimod -0.046 | bafetinib -0.101 | [2] 0.207

FAM83D (UniProt Q9H4H8)
inactive: lapatinib -0.01 | pictilisib -0.024 | crizotinib -0.026 | [1] -0.021 | duvelisib -0.002 | gandotinib -0.018 | tozasertib -0.038 | doramapimod 0.009 | bafetinib -0.116 | [2] 0.031

FARSA (UniProt Q9Y285)
inactive: lapatinib -0.028 | pictilisib 0.012 | crizotinib -0.05 | [1] -0.003 | duvelisib 0.056 | gandotinib 0.039 | tozasertib -0.063 | doramapimod 0 | bafetinib -0.075 | [2] -0.047

ETHE1 (UniProt O95571)
inactive: lapatinib 0.049 | pictilisib -0.049 | crizotinib -0.022 | [1] -0.034 | duvelisib -0.011 | gandotinib 0.016 | tozasertib -0.06 | doramapimod 0.005 | bafetinib 0.038 | [2] 0.018

EDC4 (UniProt Q6P2E9)
UniProt Q6P2E9, sequence (Q6P2E9 whole entry, looked up): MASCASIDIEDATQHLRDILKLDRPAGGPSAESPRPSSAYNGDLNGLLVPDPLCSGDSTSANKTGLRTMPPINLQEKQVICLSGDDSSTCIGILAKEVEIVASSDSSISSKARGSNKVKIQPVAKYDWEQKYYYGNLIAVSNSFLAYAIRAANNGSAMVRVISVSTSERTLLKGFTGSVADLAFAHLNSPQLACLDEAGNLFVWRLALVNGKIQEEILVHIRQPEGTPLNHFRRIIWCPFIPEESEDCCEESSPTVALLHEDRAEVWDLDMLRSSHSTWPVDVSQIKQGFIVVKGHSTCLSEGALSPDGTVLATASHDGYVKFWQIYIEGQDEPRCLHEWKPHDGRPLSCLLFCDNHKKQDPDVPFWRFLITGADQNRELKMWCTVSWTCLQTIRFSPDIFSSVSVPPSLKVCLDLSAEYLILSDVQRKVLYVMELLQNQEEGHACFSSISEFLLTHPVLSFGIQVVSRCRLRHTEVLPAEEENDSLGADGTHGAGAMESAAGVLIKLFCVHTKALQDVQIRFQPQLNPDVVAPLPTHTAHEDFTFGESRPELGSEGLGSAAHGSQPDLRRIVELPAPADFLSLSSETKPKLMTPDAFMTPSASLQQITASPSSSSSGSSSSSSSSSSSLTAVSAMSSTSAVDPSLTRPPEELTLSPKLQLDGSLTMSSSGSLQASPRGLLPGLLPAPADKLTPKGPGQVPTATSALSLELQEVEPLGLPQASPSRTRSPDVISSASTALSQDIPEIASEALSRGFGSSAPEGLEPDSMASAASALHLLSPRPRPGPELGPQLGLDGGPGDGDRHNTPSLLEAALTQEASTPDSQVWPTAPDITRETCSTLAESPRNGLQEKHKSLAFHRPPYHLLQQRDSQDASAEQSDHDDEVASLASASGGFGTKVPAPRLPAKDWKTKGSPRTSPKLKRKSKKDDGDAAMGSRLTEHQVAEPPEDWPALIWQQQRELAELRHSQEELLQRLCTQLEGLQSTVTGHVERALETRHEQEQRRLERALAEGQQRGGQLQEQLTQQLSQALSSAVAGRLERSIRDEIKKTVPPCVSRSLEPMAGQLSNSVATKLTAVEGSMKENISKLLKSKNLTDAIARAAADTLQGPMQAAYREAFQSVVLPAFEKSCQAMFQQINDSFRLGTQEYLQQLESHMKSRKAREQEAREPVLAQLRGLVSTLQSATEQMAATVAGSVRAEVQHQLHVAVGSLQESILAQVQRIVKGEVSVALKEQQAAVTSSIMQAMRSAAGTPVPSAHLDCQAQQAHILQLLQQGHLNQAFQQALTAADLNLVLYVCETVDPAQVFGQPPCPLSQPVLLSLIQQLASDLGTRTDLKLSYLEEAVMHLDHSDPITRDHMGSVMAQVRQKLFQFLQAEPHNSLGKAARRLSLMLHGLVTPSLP
inactive: lapatinib -0.025 | pictilisib -0.029 | crizotinib -0.01 | [1] -0.044 | duvelisib 0.016 | gandotinib -0.027 | tozasertib -0.016 | doramapimod -0.014 | bafetinib -0.043 | [2] 0.049

ENO2 (UniProt P09104)
UniProt P09104, sequence (P09104 whole entry, looked up): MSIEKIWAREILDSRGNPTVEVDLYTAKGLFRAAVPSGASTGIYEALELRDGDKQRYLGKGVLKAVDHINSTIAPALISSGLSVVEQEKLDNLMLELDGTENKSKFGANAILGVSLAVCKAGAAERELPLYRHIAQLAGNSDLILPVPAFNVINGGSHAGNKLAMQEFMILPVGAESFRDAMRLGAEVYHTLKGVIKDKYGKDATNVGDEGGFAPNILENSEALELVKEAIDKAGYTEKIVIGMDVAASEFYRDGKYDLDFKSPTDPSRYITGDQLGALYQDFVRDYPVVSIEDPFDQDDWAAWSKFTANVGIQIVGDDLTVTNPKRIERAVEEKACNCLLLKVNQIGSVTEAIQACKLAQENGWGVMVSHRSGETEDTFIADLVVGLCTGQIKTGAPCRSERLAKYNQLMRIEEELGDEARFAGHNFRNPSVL
inactive: lapatinib 0.01 | pictilisib 0.012 | crizotinib -0.009 | duvelisib 0.04 | gandotinib 0.214 | tozasertib -0.111 | doramapimod -0.012 | bafetinib -0.014
active: [1] -0.358 | [2] 0.264

G6PD isoform 2 (UniProt P11413)
inactive: lapatinib 0.018 | pictilisib -0.022 | crizotinib -0.03 | [1] 0.094 | duvelisib -0.023 | gandotinib -0.063 | tozasertib -0.003 | doramapimod -0.015 | bafetinib 0.037 | [2] -0.035

ELAVL1 isoform 2 (UniProt Q15717)
inactive: lapatinib 0.031 | pictilisib -0.002 | crizotinib -0.037 | [1] 0.055 | duvelisib 0.001 | gandotinib -0.067 | tozasertib -0.047 | doramapimod 0.007 | bafetinib -0.004 | [2] -0.026

EEFSEC (UniProt P57772)
inactive: lapatinib -0.019 | pictilisib 0.008 | crizotinib -0.042 | [1] -0.043 | duvelisib 0.031 | gandotinib -0.023 | tozasertib 0.024 | doramapimod 0.022 | bafetinib -0.079 | [2] 0.041

FUBP3 (UniProt Q96I24)
inactive: lapatinib 0.02 | pictilisib -0.109 | crizotinib 0.005 | [1] 0.036 | duvelisib -0.022 | gandotinib 0.019 | tozasertib 0.033 | doramapimod -0.034 | bafetinib -0.055 | [2] -0.05

FKBP8 isoform 2 (UniProt Q14318)
UniProt Q14318, sequence (Q14318 whole entry, looked up): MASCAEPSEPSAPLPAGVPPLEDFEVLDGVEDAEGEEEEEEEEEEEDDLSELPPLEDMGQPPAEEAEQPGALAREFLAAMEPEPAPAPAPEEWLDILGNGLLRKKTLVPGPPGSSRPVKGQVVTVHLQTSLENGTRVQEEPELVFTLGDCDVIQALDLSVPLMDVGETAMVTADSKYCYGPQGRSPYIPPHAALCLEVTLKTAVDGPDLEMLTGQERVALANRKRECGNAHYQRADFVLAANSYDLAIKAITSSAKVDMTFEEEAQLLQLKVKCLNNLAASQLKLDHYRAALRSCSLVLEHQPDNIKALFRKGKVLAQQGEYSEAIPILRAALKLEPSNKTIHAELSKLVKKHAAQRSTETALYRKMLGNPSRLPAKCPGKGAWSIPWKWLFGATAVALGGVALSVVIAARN
inactive: lapatinib -0.041 | pictilisib -0.036 | crizotinib -0.12 | [1] -0.035 | duvelisib 0.044 | gandotinib -0.021 | tozasertib -0.024 | doramapimod 0.064 | bafetinib -0.07 | [2] 0.013

FXR2 (UniProt P51116)
UniProt P51116, sequence (P51116 whole entry, looked up): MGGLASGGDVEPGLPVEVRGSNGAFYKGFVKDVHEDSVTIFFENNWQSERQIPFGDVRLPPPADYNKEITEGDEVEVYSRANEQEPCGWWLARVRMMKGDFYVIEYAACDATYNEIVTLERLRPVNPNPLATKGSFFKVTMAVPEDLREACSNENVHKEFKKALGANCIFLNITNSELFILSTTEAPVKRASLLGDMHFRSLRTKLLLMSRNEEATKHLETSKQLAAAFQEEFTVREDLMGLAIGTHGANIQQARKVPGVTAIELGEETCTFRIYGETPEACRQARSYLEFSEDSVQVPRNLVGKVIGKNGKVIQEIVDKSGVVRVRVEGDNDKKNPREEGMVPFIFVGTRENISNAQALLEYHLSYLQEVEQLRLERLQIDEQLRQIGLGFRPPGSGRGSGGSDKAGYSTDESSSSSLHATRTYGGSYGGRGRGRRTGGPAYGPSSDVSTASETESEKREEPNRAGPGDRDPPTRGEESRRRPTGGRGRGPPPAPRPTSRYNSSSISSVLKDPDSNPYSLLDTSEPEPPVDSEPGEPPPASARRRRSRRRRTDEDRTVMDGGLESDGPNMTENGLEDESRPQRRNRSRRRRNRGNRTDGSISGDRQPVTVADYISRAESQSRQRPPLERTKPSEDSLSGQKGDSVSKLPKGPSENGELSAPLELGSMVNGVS
inactive: lapatinib -0.002 | pictilisib -0.055 | crizotinib -0.017 | [1] -0.022 | duvelisib -0.016 | gandotinib -0.074 | tozasertib 0.009 | doramapimod 0.037 | bafetinib 0.002 | [2] 0.027

GART (UniProt P22102)
inactive: lapatinib -0.008 | pictilisib -0.024 | crizotinib -0.017 | [1] 0.062 | duvelisib -0.014 | gandotinib -0.052 | tozasertib -0.004 | doramapimod 0 | bafetinib -0.001 | [2] -0.026

EIF2AK1 (UniProt Q9BQI3)
UniProt Q9BQI3, sequence (Q9BQI3 whole entry, looked up): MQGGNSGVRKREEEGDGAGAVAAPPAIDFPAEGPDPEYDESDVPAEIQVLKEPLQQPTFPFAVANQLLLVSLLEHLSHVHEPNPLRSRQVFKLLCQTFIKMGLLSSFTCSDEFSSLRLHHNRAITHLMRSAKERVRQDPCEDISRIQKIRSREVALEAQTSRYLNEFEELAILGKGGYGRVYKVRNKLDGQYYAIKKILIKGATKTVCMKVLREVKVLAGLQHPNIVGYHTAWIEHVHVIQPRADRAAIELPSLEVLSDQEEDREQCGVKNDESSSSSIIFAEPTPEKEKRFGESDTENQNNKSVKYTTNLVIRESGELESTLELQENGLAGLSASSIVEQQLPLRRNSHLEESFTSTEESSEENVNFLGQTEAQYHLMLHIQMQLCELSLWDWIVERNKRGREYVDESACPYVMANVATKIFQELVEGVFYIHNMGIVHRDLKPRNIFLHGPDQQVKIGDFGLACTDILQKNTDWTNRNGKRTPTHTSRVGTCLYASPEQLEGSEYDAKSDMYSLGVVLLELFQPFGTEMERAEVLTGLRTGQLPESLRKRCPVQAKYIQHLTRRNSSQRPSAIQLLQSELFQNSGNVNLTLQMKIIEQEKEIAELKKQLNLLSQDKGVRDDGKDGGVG
inactive: lapatinib 0.142 | pictilisib -0.022 | crizotinib -0.036 | [1] -0.033 | duvelisib 0.06 | gandotinib -0.009 | tozasertib -0.009 | doramapimod 0.017 | bafetinib -0.068 | [2] 0.062

FNTB (UniProt P49356)
inactive: lapatinib 0.027 | pictilisib -0.052 | crizotinib 0.032 | [1] -0.047 | duvelisib 0.143 | gandotinib 0.055 | tozasertib -0.069 | doramapimod -0.053 | bafetinib -0.013 | [2] 0.015

GABPB1 isoform 3 (UniProt Q06547)
UniProt Q06547, sequence (Q06547 whole entry, looked up): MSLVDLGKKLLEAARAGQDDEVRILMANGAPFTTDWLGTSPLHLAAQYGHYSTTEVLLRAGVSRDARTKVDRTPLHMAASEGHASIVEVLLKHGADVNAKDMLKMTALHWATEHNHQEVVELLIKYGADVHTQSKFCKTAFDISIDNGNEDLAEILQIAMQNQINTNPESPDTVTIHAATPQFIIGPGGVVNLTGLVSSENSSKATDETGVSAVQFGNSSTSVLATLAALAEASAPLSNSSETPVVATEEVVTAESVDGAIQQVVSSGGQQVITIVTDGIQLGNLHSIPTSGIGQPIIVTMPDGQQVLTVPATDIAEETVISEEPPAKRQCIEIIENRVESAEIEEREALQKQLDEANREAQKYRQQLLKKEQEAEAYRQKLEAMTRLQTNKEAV
inactive: lapatinib -0.057 | pictilisib -0.086 | crizotinib 0.001 | [1] -0.007 | duvelisib 0.068 | gandotinib 0 | tozasertib -0.001 | doramapimod -0.029 | bafetinib -0.149 | [2] 0.043

FECH isoform 2 (UniProt P22830)
inactive: lapatinib -0.099 | pictilisib 0.64 | crizotinib 0.027 | [1] -0.12 | duvelisib -0.022 | gandotinib 0.418 | tozasertib 0 | doramapimod -0.015 | bafetinib 0.557 | [2] -0.036

EXOC1 (UniProt Q9NV70)
inactive: lapatinib -0.013 | pictilisib 0.029 | crizotinib -0.041 | [1] 0.04 | duvelisib 0.016 | gandotinib -0.186 | tozasertib -0.004 | doramapimod 0.023 | bafetinib -0.04 | [2] 0.024

DSTN (UniProt P60981)
inactive: lapatinib 0.01 | pictilisib 0.008 | crizotinib 0.007 | [1] -0.02 | duvelisib -0.001 | gandotinib -0.023 | tozasertib 0.031 | doramapimod -0.015 | bafetinib 0.057 | [2] 0.019

FADS1, A0A0A0MR51
active: gandotinib 0.559
inactive: lapatinib 0.203 | pictilisib -0.087 | crizotinib -0.003 | [1] -0.024 | duvelisib -0.029 | tozasertib 0.041 | doramapimod 0.018 | bafetinib 0.027 | [2] 0.083

FTL (UniProt P02792)
UniProt P02792, sequence (P02792 whole entry, looked up): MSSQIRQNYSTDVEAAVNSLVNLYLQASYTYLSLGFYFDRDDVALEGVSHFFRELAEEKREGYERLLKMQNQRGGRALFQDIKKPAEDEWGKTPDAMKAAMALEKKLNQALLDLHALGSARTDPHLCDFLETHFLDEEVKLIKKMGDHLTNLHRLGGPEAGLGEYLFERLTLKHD
inactive: lapatinib -0.072 | pictilisib -0.027 | crizotinib -0.066 | [1] -0.022 | duvelisib -0.001 | gandotinib 0.068 | tozasertib 0.008 | doramapimod -0.024 | bafetinib -0.052 | [2] -0.018

FAU (UniProt E9PR30)
inactive: lapatinib -0.018 | pictilisib 0.02 | crizotinib -0.055 | duvelisib 0.047 | gandotinib -0.105 | tozasertib -0.027 | doramapimod 0.071 | bafetinib -0.019 | [2] -0.121
active: [1] 0.293

FARSB (UniProt Q9NSD9)
inactive: lapatinib 0.003 | pictilisib -0.014 | crizotinib -0.033 | [1] 0.007 | duvelisib 0.021 | gandotinib -0.053 | tozasertib -0.014 | doramapimod 0.033 | bafetinib -0.005 | [2] -0.001

ECI2 (UniProt O75521)
inactive: lapatinib -0.022 | pictilisib -0.017 | crizotinib 0.032 | [1] -0.002 | duvelisib 0.004 | gandotinib -0.009 | tozasertib 0.03 | doramapimod 0.007 | bafetinib -0.002 | [2] 0.042

GGT7 (UniProt Q9UJ14)
UniProt Q9UJ14, sequence (Q9UJ14 whole entry, looked up): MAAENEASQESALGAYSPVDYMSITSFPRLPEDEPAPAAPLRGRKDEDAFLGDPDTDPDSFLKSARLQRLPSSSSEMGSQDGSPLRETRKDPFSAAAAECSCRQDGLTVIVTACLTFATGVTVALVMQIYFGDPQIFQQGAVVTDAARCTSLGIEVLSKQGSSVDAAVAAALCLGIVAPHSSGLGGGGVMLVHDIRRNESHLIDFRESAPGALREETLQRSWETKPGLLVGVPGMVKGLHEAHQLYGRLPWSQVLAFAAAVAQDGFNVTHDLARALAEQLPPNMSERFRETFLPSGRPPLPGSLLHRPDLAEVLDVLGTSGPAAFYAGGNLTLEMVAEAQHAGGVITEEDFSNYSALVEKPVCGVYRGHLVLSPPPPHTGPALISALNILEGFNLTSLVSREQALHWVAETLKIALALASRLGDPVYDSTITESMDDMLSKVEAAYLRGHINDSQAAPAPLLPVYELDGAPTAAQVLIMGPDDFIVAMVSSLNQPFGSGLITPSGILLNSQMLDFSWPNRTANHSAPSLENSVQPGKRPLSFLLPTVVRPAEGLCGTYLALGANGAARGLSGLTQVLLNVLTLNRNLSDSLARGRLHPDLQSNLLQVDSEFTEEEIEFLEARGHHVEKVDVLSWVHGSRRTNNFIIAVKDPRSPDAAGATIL
inactive: lapatinib -0.024 | pictilisib -0.007 | crizotinib 0.01 | [1] 0.068 | duvelisib 0.011 | gandotinib 0.033 | tozasertib -0.03 | doramapimod -0.054 | bafetinib -0.09 | [2] 0.042

EMC7 (UniProt Q9NPA0)
UniProt Q9NPA0, sequence (Q9NPA0 whole entry, looked up): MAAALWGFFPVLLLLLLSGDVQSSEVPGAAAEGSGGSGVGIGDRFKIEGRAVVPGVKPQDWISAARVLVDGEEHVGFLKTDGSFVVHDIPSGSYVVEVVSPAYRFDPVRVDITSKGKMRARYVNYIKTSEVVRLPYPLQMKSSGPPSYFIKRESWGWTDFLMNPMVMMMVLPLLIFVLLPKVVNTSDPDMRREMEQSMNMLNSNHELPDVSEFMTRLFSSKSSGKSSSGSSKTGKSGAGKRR
active: [1] -0.353
inactive: lapatinib -0.03 | pictilisib 0.024 | crizotinib 0.012 | duvelisib -0.041 | gandotinib 0.077 | tozasertib 0.02 | doramapimod 0.011 | bafetinib -0.031 | [2] 0.174

GAPDH (UniProt P04406)
inactive: lapatinib 0.005 | pictilisib -0.024 | crizotinib 0.066 | [1] 0.043 | duvelisib 0.003 | gandotinib -0.002 | tozasertib -0.005 | doramapimod -0.031 | bafetinib 0.055 | [2] -0.082
